Source: PubChem BioAssay
In the library only some 21% were active in any assay of this set; here they are far more common.
Pf growth 48h = Primary qHTS for delayed death inhibitors of the malarial parasite plastid, 48 hour incubation | P. falciparum luciferase growth in erythrocytes, 48 h | Potency, µM (highest dose often 28.7 µM), without a hit: at the highest dose activity change, negative = inhibition, most hits filed as inhibitors | 5.9% of 310,000 active | AID 504832, 2011; active = well fitted inhibition curve with a large enough effect; inconclusive = small, poorly fitted or top-dose-only effect, or another doubt; inactive = no such curve, though single readings can be large or run the other way; also: potency is read from the fitted curve at half-maximal effect; % is scaled to controls: 0 for no effect and ±100 for the full control effect
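First compound was added to culture medium, then infected red cells at 0.1% parasitemia and 2% hematocrit (final). After incubation at 37 C under 5% CO2, luciferase detection reagent was dispensed and light output recorded.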
NS1 inh = qHTS Assay for Inhibitors of Influenza NS1 Protein Function; 0.4% of 270,000 active; Potency, µM (doses to about 46.1 µM), inactives show at the highest dose activity, positive = more growth; also: potency is read from the fitted curve at half-maximal effect; actives are rising curves; nearly all actives have a fitted effect of over 50% in size
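OD600 was taken as the measure of yeast growth restored by compound in an NS1-expressing S. cerevisiae strain. Cells had been washed out of glucose medium and diluted 1:100 into galactose -URA medium, pH 6.0.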
Pf growth 96h = Primary qHTS for delayed death inhibitors of the malarial parasite plastid, 96 hour incubation | P. falciparum luciferase reporter growth, 96 h | Potency, µM (top dose mostly 28.7 µM), inactives show at the top dose activity change, negative = inhibition, hits mostly inhibitors | 6.9% of 320,000 active | AID 504834, 2011; active = well fitted inhibition curve with a large enough effect; inconclusive = small, poorly fitted or top-dose-only effect, or another doubt; inactive = no such curve, though single readings can be large or run the other way; also: potency is read from the fitted curve at half-maximal effect; % is scaled to controls: 0 for no effect and ±100 for the full control effect
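Erythrocytes infected with luciferase-expressing P. falciparum were dispensed at 2% hematocrit and 0.05% parasitemia (final), then incubated with compounds 96 hours at 37 C in 5% CO2. Luminescence after detection reagent addition reported growth.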
Shiga inhibitor = A qHTS for Small Molecule Inhibitors of Shiga Toxin. AID 2315, 2010. 9.2% of 290,000 active. Vero cells, Shiga toxin protein synthesis inhibition reporter. inhibition, % at 38.7 µM; in the data active = inhibition mostly above about 28%, no sharp cut-off; inactive = mostly below about 43%; also: 0% is about no effect
SARS PLP yeast = qHTS of Yeast-based Assay for SARS-CoV PLP. S. cerevisiae expressing SARS-CoV PLpro, growth rescue. Potency, µM (series often up to 32.9 µM), for inactives: at the top dose activity, positive = growth rescue, most hits filed as activators. 0.19% of 330,000 active. AID 485353, 2010; also: potency is read from the fitted curve at half-maximal effect; 0% is about no effect; nearly all actives have a fitted effect of over 55% in size
Cycloheximide cs = Cycloheximide Counterscreen for Small Molecule Inhibitors of Shiga Toxin | 12% of 300,000 active | max response, % | cell reporter, cycloheximide protein synthesis inhibition counterscreen | AID 2314, 2010; in the data active = max response mostly above about 13%, no sharp cut-off; inactive = mostly below about 14%; also: read at 38.3 µM for the half of the compounds with a filed dose; 0% is about no effect
* = called active by the depositor. Unless noted, calls follow the shape of the full dose curve.

Screening O=C(O)CCc1ccc(-c2ccc(Br)cc2)n1-c1cccc(O)c1 returned Pf growth 48h 58.2%, NS1 inh -3.2%, Pf growth 96h 8.8%, Shiga inhibitor 86.8*, SARS PLP yeast -1.2% and Cycloheximide cs 32.3*.
CN(C)C(=O)CCCc1nc(-c2ccc(Cl)cc2)no1 was read as Pf growth 48h 151.3%, NS1 inh -6.0%, Shiga inhibitor 155.7*, SARS PLP yeast 2.4% and Cycloheximide cs 38.3*.
`COc1ccccc1NC(=O)CSc1nnc(CCNC(=O)c2ccc(C)cc2)n1C` gave Pf growth 48h inconclusive, NS1 inh -8.1%, Pf growth 96h -20.1%, Shiga inhibitor 6.6, SARS PLP yeast 0.6% and Cycloheximide cs 14.9*.
`Cc1ccc(-n2nc3c(=O)n(CCCC(=O)NCc4ccc(Cl)cc4)nc(C)c3c2C)cc1` gave Pf growth 48h inconclusive, NS1 inh -0.8%, Pf growth 96h 2.2%, Shiga inhibitor 2.6, SARS PLP yeast 3.2% and Cycloheximide cs -3.0.
For COC(=O)c1c(-c2cc(OC)c(OC)c(OC)c2)c2ccc(OCc3ccccn3)cc2c(=O)n1-c1ccc(N)cc1 the results were NS1 inh 25.0%.
For CC1=NN(C(=O)CSCc2ccccc2)C(O)(c2ccccc2)C1 (centres undefined) the results were Pf growth 48h inconclusive, NS1 inh 4.6%, Pf growth 96h 61.8%, Shiga inhibitor 32.3, SARS PLP yeast 0.1% and Cycloheximide cs 16.0.
Cc1nc2cc(NC(=O)Nc3ccc(N4CCOCC4)cc3)ccc2n1C was read as Pf growth 48h -3.6%, NS1 inh 5.2%, Shiga inhibitor -5.5, SARS PLP yeast -0.7% and Cycloheximide cs -0.4.
Screening OCCNc1nc2ccccc2n1CCN1CCCCC1 returned Pf growth 48h -5.6%, NS1 inh -2.9%, Pf growth 96h -18.7%, Shiga inhibitor 5.9, SARS PLP yeast 16.5% and Cycloheximide cs -4.5.
O=C(NNc1nc2cc3c(cc2s1)OCCO3)c1ccccc1 was read as Pf growth 48h 139.9%, NS1 inh 3.0%, Pf growth 96h 235.0%, Shiga inhibitor 145.9*, SARS PLP yeast 0.8% and Cycloheximide cs 36.1*.
`CCOC(=O)c1c(S(=O)(=O)N2CCCC(C)C2)c(C)n(C)c1C` (centres undefined) gave Pf growth 48h inconclusive, NS1 inh inconclusive, Pf growth 96h inconclusive, Shiga inhibitor -13.5, SARS PLP yeast 0.7% and Cycloheximide cs 8.5.
Cc1[nH]c2ccc(C(=O)N3CCCC3)cc2c1C was read as Pf growth 48h 14.1%, NS1 inh -0.9%, Pf growth 96h 1.2%, Shiga inhibitor 22.7, SARS PLP yeast 2.2% and Cycloheximide cs 30.4*.
For CC1CCc2nc(NC(=O)CSc3nc4ccccc4o3)sc2C1 (centres undefined) the results were Pf growth 48h 289.6%, NS1 inh 1.0%, Shiga inhibitor 85.3*, SARS PLP yeast 0.6% and Cycloheximide cs 52.2*.
`Cc1ccccc1-n1ncc2c1CC(C)(C)CC2NC(=O)c1snnc1C` (centres undefined) gave Pf growth 48h inconclusive, NS1 inh inconclusive, Pf growth 96h 5.86µM*, Shiga inhibitor -9.5, SARS PLP yeast -13.1% and Cycloheximide cs -1.3.
For O=C(CCCCCNc1nc(=S)[nH]c2ccccc12)NCc1ccccc1Cl the results were Pf growth 48h inconclusive, NS1 inh 8.0%, Pf growth 96h inconclusive, Shiga inhibitor -10.0, SARS PLP yeast 0.5% and Cycloheximide cs -0.7.
`CCCCC(OC(=O)c1ccco1)C(=O)NCc1ccc(C)cc1` (centres undefined) gave Pf growth 48h 29.7%, NS1 inh 8.5%, Pf growth 96h -29.6%, Shiga inhibitor -7.0, SARS PLP yeast -1.4% and Cycloheximide cs -3.3.
Screening O=C(CSc1nc2c(cnn2-c2cccc(Cl)c2)c(=O)[nH]1)NCCC1=CCCCC1 returned Pf growth 48h -12.3%, Pf growth 96h 5.5% and SARS PLP yeast 0.6%.
For COc1ccc2cc(-c3[nH]ncc3CN3CCCCO3)ccc2c1 the results were Pf growth 48h 98.8%, NS1 inh -3.2%, Pf growth 96h inactive, Shiga inhibitor 56.8*, SARS PLP yeast -2.1% and Cycloheximide cs 20.4*.
For CN(CCCC(=O)NCCc1ccccc1)S(=O)(=O)c1ccc([N+](=O)[O-])cc1 the results were Pf growth 48h -15.3%, NS1 inh -18.2%, Pf growth 96h -24.9%, Shiga inhibitor -5.4, SARS PLP yeast 0.8% and Cycloheximide cs -1.4.
`Cc1cc(Cl)ccc1Nc1ncccc1C(N)=O` gave Pf growth 48h 208.3%, NS1 inh -77.8%, Pf growth 96h 195.0%, Shiga inhibitor 69.3*, SARS PLP yeast -40.1% and Cycloheximide cs 68.9*.
Screening CCCCn1c(NCc2ccccc2NS(=O)(=O)c2ccc(C)cc2)nc2ccccc21 returned Pf growth 48h inconclusive, NS1 inh -10.6%, Pf growth 96h 48.3%, Shiga inhibitor 10.8, SARS PLP yeast -2.4% and Cycloheximide cs -2.0.
`CCOC(=O)Cc1csc(NC(=O)c2ccc(Cl)s2)n1` gave NS1 inh -41.9%, Pf growth 96h 25.1%, Shiga inhibitor 54.2*, SARS PLP yeast -4.3% and Cycloheximide cs 60.5*.
Screening COc1cccc(/C=C2\SC(=O)N(CCC(=O)N3CCC(C(=O)O)CC3)C2=O)c1 returned Pf growth 48h 1.0%, NS1 inh -1.2%, Pf growth 96h inconclusive, Shiga inhibitor -5.9, SARS PLP yeast 2.0% and Cycloheximide cs -7.5.
Screening COc1ccc(-c2c3c(nc4sc(C(=O)Nc5cc(C)on5)c(N)c24)CCC3)cc1 returned Pf growth 48h 4.15µM*, NS1 inh 12.9%, Pf growth 96h 13.9%, Shiga inhibitor -11.0, SARS PLP yeast -0.4% and Cycloheximide cs 2.3.
For Clc1cccc(CSc2nc3ccncc3[nH]2)c1 the results were NS1 inh -0.8%, Pf growth 96h inconclusive, Shiga inhibitor 38.2, SARS PLP yeast -4.1% and Cycloheximide cs 19.1.
Screening C=CCNC(=S)N/N=C/c1ccc(C(F)(F)F)cc1 returned Pf growth 48h inconclusive, Pf growth 96h inconclusive, Shiga inhibitor 3.2, SARS PLP yeast 12.4% and Cycloheximide cs 6.7.
Screening CCCC(=O)Nc1ccc(C(=O)N/N=C/c2ccc([N+](=O)[O-])o2)cc1 returned Pf growth 48h -91.6%, NS1 inh 2.4%, Pf growth 96h 1.65µM*, Shiga inhibitor 14.8, SARS PLP yeast -7.6% and Cycloheximide cs 9.4.
For Cc1[nH]n(-c2cccc(Cl)c2)c(=O)c1C=NCc1ccco1 the results were Pf growth 48h 140.7%, NS1 inh -6.3%, Pf growth 96h -3.6%, Shiga inhibitor 107.0*, SARS PLP yeast -1.0% and Cycloheximide cs 42.8*.
`CCN1CCN(c2cc(C)c3cc(NC(=O)c4ccccc4F)ccc3n2)CC1` gave NS1 inh -2.4%, Pf growth 96h 4.65µM*, Shiga inhibitor 20.8, SARS PLP yeast -3.6% and Cycloheximide cs 14.3.
